For assay [1], the target named is Luciferin 4-monooxygenase (Photinus pyralis) (UniProt P08659). The assay is described as follows: qHTS assay to identify small molecule inhibitors of firefly luciferase (AID 1224835). Also: nearly all actives have a fitted effect of over 25% in size. Also: potency is read from the fitted curve at half-maximal effect. The essentials:
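Quantitative HTS format; KM concentrations of both substrates. Purified P. pyralis FLuc activity quantified from luminescence images.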
(Quantitative high-throughput screening tests each substance at several concentrations.)

Assay [2] can be described thus: qHTS assay to identify small molecule agonists of the constitutive androstane receptor (CAR) signaling pathway - cell viability counter screen (AID 1224836). Also: nearly all actives have a fitted effect of over 45% in size. Also: potency is read from the fitted curve at half-maximal effect. The essentials: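 Cell viability multiplexed with the CAR agonist screen: CellTiter-Fluor fluorescence after 23 hr at 37 C. HepG2-CYP2B6-hCAR cells got compounds at 15 concentrations with PK11195 at 0.75 uM final.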

The target in assay [3] is Nuclear receptor subfamily 1 group I member 3 (Homo sapiens) (UniProt Q14994). The assay is described as follows: qHTS assay to identify small molecule antagonists of the constitutive androstane receptor (CAR) signaling pathway (AID 1224838).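 Also: HepG2 cells stably expressing hCAR with CYP2B6 luciferase reporter stimulated by CITCO; nearly all actives have a fitted effect of over 40% in size.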 Also: potency is read from the fitted curve at half-maximal effect. Summed up: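 Reporter luminescence was quantified after 24 h exposure of hCAR/CYP2B6-2.2kb double-stable HepG2 cells to compounds at 15 concentrations in the presence of 50 nM CITCO final.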

The target is the same in assay [4]. The assay is described as follows: qHTS assay to identify small molecule agonists of the constitutive androstane receptor (CAR) signaling pathway (AID 1224839). Also: nearly all actives have a fitted effect of over 15% in size. Also: potency is read from the fitted curve at half-maximal effect. Summed up: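 Luminescent ONE-Glo read-out after 24 hr, 37 C exposure of double-stable HepG2-CYP2B6-hCAR reporter cells to a 15-point compound series, in the presence of 0.75 uM PK11195 (final).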
A short description of assay [5]: qHTS assay to identify small molecule antagonists of the estrogen related receptor signaling pathway with the pleiotropic PPARgamma coactivator (PGC) from Tox21 10K library (AID 1224841; call rule not given here; also: actives are mostly falling curves and most rising ones were filed inactive; nearly all actives have a fitted effect of over 50% in size; also: potency is read from the fitted curve at half-maximal effect). Summed up: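 Each well held 2,000 PGC/ERR cells, pre-incubated six hours (37 C, 5% CO2). Test substances in DMSO were added by pin tool and left for 18 h at 37 C before luciferase detection by One-Glo.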

Assay [6] can be described thus: qHTS assay to identify small molecule agonists of the estrogen related receptor signaling pathway with the pleiotropic PPARgamma coactivator (PGC) from Tox21 10K library (AID 1224842). Also: nearly all actives have a fitted effect of over 15% in size. Summed up:
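PGC/ERR reporter cells (NTP line) were seeded 2,000 per well, rested 6 h at 37 C/5% CO2, then pin-dosed with compounds in DMSO for 18 h at 37 C; luciferase read by One-Glo luminescence after 30 min at room temperature.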

Assay [7] is described as follows: qHTS assay to identify small molecule agonists of the hypoxia (HIF-1) signaling pathway - cell viability counter screen (AID 1224844; calls by dose curve; also: nearly all actives have a fitted effect of over 50% in size). The essentials:
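Multiplexed with the HRE beta-lactamase assay, this viability read used CellTiter-Glo luminescence (30 min, RT) on HRE-bla ME-180 cells treated 17 hrs with compounds in 0.5% dialyzed FBS medium.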

In assay [8] the target is Thyrotropin receptor (Homo sapiens) (UniProt P16473). The assay is described as follows: qHTS assay to identify small molecule agonists of the thyroid stimulating hormone receptor (TSHR) signaling pathway (AID 1224843; calls by dose curve; also: nearly all actives have a fitted effect of over 45% in size). The essentials: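 Cell line HEK293 with TSHR; density 800/well. Exposure 30 min RT. Readout HTRF cAMP (cAMP-d2/anti-cAMP-cryptate), 1 h RT before reading.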

Assay [9] can be described thus: qHTS assay to identify small molecule antagonists of the constitutive androstane receptor (CAR) signaling pathway - cell viability counter screen (AID 1224837). Also: series mostly up to about 92 µM; nearly all actives have a fitted effect of over 45% in size. The essentials: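 Using CellTiter-Fluor, viability is scored in HepG2 cells stably carrying hCAR and a 2.2kb CYP2B6 reporter after 23 hr compound exposure across 15 concentrations, with CITCO present at 50 nM.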

Assay [10] in a line: qHTS assay to identify small molecule antagonists of the estrogen related receptor signaling pathway with the pleiotropic PPARgamma coactivator (PGC) from Tox21 10K library - cell viability counter screen (AID 1224840; active = well fitted cell-killing curve with a large enough effect in the repeat runs, not every such curve was filed as active; also: nearly all actives have a fitted effect of over 40% in size). Summed up: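 Here the PGC/ERR cells serve as a cytotoxicity control: they are exposed to compounds for 17.5 hours at 37 C, and live-cell signal is quantified using CellTiter-Fluor fluorescence.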

Structures are written as SMILES. Results filed as inconclusive are left out. Values without a mark were called inactive. Activity calls are given as the source filed them. Unless noted, calls follow the shape of the dose curve; as a rule, active = well fitted curve in the direction sought with a large enough effect in the repeat runs; inconclusive = weak or mixed curves; inactive = no such curve, though single readings can be large; an effect the other way counts as inactive or inconclusive.

Chain of Nuclear receptor subfamily 1 group I member 3 (Homo sapiens) (Q14994 whole entry, looked up): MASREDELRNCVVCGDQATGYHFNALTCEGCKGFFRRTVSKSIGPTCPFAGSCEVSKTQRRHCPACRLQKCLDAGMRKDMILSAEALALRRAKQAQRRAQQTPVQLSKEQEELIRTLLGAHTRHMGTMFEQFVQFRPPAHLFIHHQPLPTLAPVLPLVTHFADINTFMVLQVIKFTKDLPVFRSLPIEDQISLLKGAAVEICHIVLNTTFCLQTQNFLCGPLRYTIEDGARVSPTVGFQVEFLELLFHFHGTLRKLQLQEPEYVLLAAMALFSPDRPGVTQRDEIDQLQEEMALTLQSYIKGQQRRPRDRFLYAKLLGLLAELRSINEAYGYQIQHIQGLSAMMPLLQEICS
Chain of Thyrotropin receptor (Homo sapiens) (P16473 whole entry, looked up): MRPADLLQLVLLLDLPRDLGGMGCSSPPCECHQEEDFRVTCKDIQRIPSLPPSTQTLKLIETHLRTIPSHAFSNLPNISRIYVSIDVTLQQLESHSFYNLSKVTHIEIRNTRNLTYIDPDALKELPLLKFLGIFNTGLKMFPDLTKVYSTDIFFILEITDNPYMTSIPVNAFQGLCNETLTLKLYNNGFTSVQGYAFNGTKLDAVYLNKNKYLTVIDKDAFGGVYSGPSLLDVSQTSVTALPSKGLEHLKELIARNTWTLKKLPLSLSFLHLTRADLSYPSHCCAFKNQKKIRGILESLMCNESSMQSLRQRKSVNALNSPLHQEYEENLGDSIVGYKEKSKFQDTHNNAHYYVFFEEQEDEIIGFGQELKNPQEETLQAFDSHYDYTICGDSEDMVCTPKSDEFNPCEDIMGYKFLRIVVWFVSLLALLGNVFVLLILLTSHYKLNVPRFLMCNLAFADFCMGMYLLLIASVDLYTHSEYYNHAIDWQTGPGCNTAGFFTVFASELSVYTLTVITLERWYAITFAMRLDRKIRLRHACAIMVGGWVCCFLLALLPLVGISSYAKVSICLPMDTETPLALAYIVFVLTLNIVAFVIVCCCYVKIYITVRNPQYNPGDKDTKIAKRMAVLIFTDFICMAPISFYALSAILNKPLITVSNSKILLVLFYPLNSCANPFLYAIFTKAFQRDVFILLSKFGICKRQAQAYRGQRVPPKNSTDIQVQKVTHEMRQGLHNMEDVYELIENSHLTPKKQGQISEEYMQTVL
Chain of Luciferin 4-monooxygenase (Photinus pyralis) (P08659 whole entry, looked up): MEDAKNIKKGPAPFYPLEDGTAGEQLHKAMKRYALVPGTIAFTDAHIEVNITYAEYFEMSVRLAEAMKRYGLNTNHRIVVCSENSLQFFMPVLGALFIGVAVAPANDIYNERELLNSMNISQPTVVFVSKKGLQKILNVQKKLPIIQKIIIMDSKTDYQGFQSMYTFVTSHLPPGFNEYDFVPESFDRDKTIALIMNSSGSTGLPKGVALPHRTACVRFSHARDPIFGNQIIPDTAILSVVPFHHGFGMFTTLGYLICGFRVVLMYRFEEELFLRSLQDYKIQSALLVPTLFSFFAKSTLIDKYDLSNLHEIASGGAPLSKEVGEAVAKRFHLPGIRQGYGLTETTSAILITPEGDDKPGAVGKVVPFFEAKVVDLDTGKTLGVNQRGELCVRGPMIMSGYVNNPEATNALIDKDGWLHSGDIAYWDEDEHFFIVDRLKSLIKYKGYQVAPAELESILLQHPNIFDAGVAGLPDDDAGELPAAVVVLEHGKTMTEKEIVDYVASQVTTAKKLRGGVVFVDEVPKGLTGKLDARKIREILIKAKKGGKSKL

`CCCCc1c(C)nc(NCC)nc1OS(=O)(=O)N(C)C`: the Potency result in [1], in [2], in assay [3], in assay [6] and in [7] was “inactive” in each case. The values for the Potency in [4] and in [5] were 21.7 µM (active) and 48.6 µM (active), respectively.
For `CCOc1nc(F)cc2nc(S(=O)(=O)Nc3c(Cl)cccc3Cl)nn12`, the Potency result in assay [1], in [2], in assay [3], in assay [4], in assay [8] and in assay [7] was “inactive” throughout.
For the compound `ClCC(Br)CBr` (stereo not given), the Potency result in assay [1], in assay [2], in assay [9], in assay [8] and in assay [7] was “inactive” each time.
In the case of `C=CC(=O)OC(C)(C)C`, the Potency result in assay [1], in assay [2], in [3], in assay [4], in assay [10] and in assay [7] was “inactive” each time.
`COc1nn(C(=O)NS(=O)(=O)c2ccccc2OC(F)(F)F)c(=O)n1C`: the Potency entry in [1], in assay [2], in [3], in assay [4], in assay [10] and in assay [6] was “inactive” in each case. Further, the Potency entry in assay [8] and in [7] was “inactive” throughout.
For `CNC(C)Cc1ccccc1OC` (stereo not given), the Potency result in assay [1], in assay [2], in [3], in assay [4] and in assay [7] was “inactive” in each case.
As for `NNC(=O)c1cccnc1`, the Potency result in assay [1], in [2], in [3], in assay [10], in [8] and in [7] was “inactive” each time.
In the case of `COP(=S)(OC)Oc1cc(Cl)c(I)cc1Cl`, the values for the Potency in [1] and in [4] were 79.6 µM (active) and 54.5 µM (active), respectively. Moreover, the Potency entry in [2], in assay [3] and in assay [7] was “inactive” in each case.
`O=C1C(=O)c2cccc3cccc1c23`: the Potency result in assay [1], in [2], in assay [3], in assay [10], in [8] and in [7] was “inactive” throughout. The Potency in assay [4] was 61.1 µM (active).
Turning to `O=[N+]([O-])c1cc(C(F)(F)F)cc([N+](=O)[O-])c1Cl`, the Potency entry in [1], in assay [2], in assay [3], in assay [4] and in assay [6] was “inactive” throughout.
As for `Sc1ccccc1Cl`, the Potency entry in [1], in assay [2], in assay [3], in assay [4], in [10] and in assay [5] was “inactive” each time. In addition, the Potency entry in assay [6], in [8] and in assay [7] was “inactive” in each case.
Take `O=C1NCN(c2ccccc2)C12CCN(CCCOc1ccc(F)cc1)CC2`: the Potency result in [1], in assay [4], in assay [5], in [6] and in [7] was “inactive” throughout. For the same compound, the Potency in assay [2] is 6.68 µM (active); in assay [3], 9.44 µM (active).
Regarding `N#Cc1ccc(Cl)cc1`, the Potency result in [1], in assay [2], in assay [3], in [4], in assay [10] and in assay [5] was “inactive” in each case. For the same compound, the Potency entry in assay [6], in [8] and in assay [7] was “inactive” in each case.
For the compound `CCCC(Cn1cncn1)c1ccc(Cl)cc1Cl` (stereo not given), the Potency result in assay [1], in assay [2], in assay [3], in assay [6], in [8] and in assay [7] was “inactive” throughout. In addition, the Potency in [4] is 61.1 µM (active).
For `ClP(Cl)(Cl)(Cl)Cl`, the Potency in assay [1] was 31.9 µM (active). The Potency entry in assay [2], in [3], in assay [4], in assay [10], in assay [6] and in assay [8] was “inactive” throughout. Besides, the Potency result in [7] was “inactive”.
Turning to `O=C1CN=C(c2ccccc2)c2cc(Cl)ccc2N1CC1CC1`, the Potency result in assay [1], in assay [2], in assay [3], in assay [6] and in [7] was “inactive” throughout. In addition, the Potency in assay [5] is 25.5 µM (active).
Turning to `CCOP(=S)(OCC)Oc1cc(Cl)c(Br)cc1Cl`, the Potency result in assay [1], in assay [2], in [3], in [10] and in assay [7] was “inactive” in each case. The Potency in [4] was 21.7 µM (active).
As for `O=C(O)c1ccccc1C(=O)Nc1cccc2ccccc12`, the Potency result in assay [1], in assay [2], in assay [3], in [10], in [8] and in [7] was “inactive” each time. For the same compound, the Potency in assay [4] was 30.6 µM (active).
For the compound `CC(=O)CCC(C)=O`, the Potency entry in assay [1], in assay [2], in assay [3], in assay [4], in assay [10] and in [8] was “inactive” in each case. In [7], the Potency result is “inactive”.
In the case of `CN1[C@@H]2CC[C@H]1CC(OC(=O)c1cc(Cl)cc(Cl)c1)C2` (stereo not given in full), the Potency result in [1], in [2], in assay [9] and in assay [7] was “inactive” each time.

The values above are taken from PubChem BioAssay (Tox21).
